Hits are enriched below; roughly 6.5% of the tested compounds scored in any of these assays.
HepG2 tox = HepG2 cytotoxicity, counter-screen for TGF-b inhibitors; HepG2 CAGA-GFP viability, ATP luminescence, 18 h; Potency, µM (highest dose often 46.1 µM), for the others: top-dose activity change, negative = cytotoxicity, hits mostly cytotoxic; 410,000 compounds, 0.76% hits; further: potency means the concentration at half of the fitted maximal effect
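HepG2 CAGA-GFP cells (1000/well, DMEM with 1% FBS) received compound, then TGF-beta at 500 pg/mL final, and were incubated 18 hours at 37 degrees C. Viability was read by CellTiter-Glo luminescence. Media-only wells were set as complete cell-killing and DMSO as no toxicity.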
IL1B secr inh = inhibitors of inflammasome signaling (IL-1 beta secretion) | THP-1 LPS/ATP IL-1B secretion, AlphaLISA, 16 h; active compounds read low | activity change, % at 57.5 µM | 360,000 compounds, 4.7% hits; in the data active means activity change below about -50%; inconclusive means mostly about -30% to -49%; further: on the % scale 0 is the no-effect control and ±100 the full control effect
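THP-1 cells pretreated 1 hr with compounds (up to 57.5 uM final), then stimulated with LPS (250 ng/mL final) plus ATP (1.25 mM final); secreted IL-1B measured by AlphaLISA after 16 hr, decreased signal indicating inhibition.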
TGFb inhibitor = TGF-b pathway inhibition | 410,000 compounds, 1.2% hits | Potency, µM (doses to about 46.1 µM), without a hit: at the highest dose activity, negative = inhibition, hits mostly inhibitors | HepG2 CAGA-GFP TGF-b/SMAD3 reporter, GFP fluorescence, 18 h; TGF-beta stimulated, 500 pg/mL final; further: potency means the concentration at half of the fitted maximal effect; on the % scale 0 is the no-effect control and ±100 the full control effect; nearly all actives have a fitted effect of over 65% in size
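HEPG2 CAGA-GFP reporter cells (1000/well, DMEM with 1% FBS) received compounds, then recombinant TGF-beta at 500 pg/mL final for 18 hours at 37 degrees C. Per-cell GFP summed per well was normalised to unstimulated and stimulated DMSO controls before curve fitting.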
HT1080-NT tox = kills 2HG-producing HT-1080-NT fibrosarcoma cells | AID 686970 | 360,000 compounds, 1.6% hits | Potency, µM (highest dose often 46.1 µM), inactives show at the top dose activity, negative = less viability, most hits filed as cytotoxic | HT-1080-NT fibrosarcoma viability, CellTiter-Glo ATP luminescence, 48 h;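 further: NT is the 2HG producing partner of a matched IDH1 knockdown line; potency means the concentration at half of the fitted maximal effect; 0% = DMSO-treated cells and -100% = media-only wells without cells; nearly all actives have a fitted effect of over 55% in size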
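Fibrosarcoma NT cells, 750 per well in 5% FBS RPMI, were exposed to compound for 48 hours. Viability: CellTiter-Glo luminescence.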
Giardia killer = Giardia lamblia killing; 340,000 compounds, 0.15% hits; Giardia lamblia trophozoite viability; activity change, % at 7.66 µM, hits read low; in the data active means activity change below about -80%; inconclusive means between about -30% and that limit;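 further: parasites exposed to compound for two days anaerobically before the ATP read; on the % scale 0 is the no-effect control and ±100 the full control effect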
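Each well holds 100 Giardia trophozoites and compound. After two days (48 hrs) at 37 deg C in anaerobic conditions, ATP is quantified by luminescence.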
HT1080 IDH1KD tx = HT-1080 IDH1 knockdown cell toxicity (counter line). HT-1080 IDH1 knockdown viability, ATP luminescence, 48 h. Potency, µM (series often up to 46.1 µM), without a hit: at the highest dose activity, negative = toxicity, usual class: cytotoxic. 360,000 compounds, 2% hits. AID 686971;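 further: potency means the concentration at half of the fitted maximal effect; 0% = DMSO wells and -100% = cell-free medium wells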
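Cytotoxicity counter-line: IDH1KD HT-1080, 48 h, CellTiter-Glo. Curves classed by r2, magnitude and activity.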
The depositor's hits bear a star; i = inactive; ? = inconclusive; / = no result given. Unless noted, the call rests on the fitted dose curve; in most records, active means well fitted curve in the direction sought with a large enough effect; inconclusive means small, poorly fitted or top-dose-only effect, or another doubt; inactive means no such curve, though single readings can be large; an effect the other way counts as inactive or inconclusive.

SMILES	HepG2 tox	IL1B secr inh	TGFb inhibitor	HT1080-NT tox	Giardia killer	HT1080 IDH1KD tx
CO[C@H](C(=O)N(C)C[C@@H]1OCc2ccccc2-c2c(n(C)c3ccccc23)C(=O)N([C@H](C)CO)C[C@@H]1C)c1ccccc1	4%	20	4%	0%	/	-1%
CC1(C)COC(/C=C/c2cccc([N+](=O)[O-])c2)=N1	-23%	-107*	?	?	0	?
O=C(CCC(=O)N1CCCCC1)Nc1ccc(Cl)c(Cl)c1	-35%	i	-1%	-10%	2	-15%
COC(=O)C(C)N(C(=O)c1cccc2ccccc12)c1c(C)cccc1C (stereo unspecified)	-1%	-1	4%	-4%	-3	?
CO/N=C\CC(=O)Nc1ccc(F)cc1	-42%	42	-6%	8%	8	2%
CCC(=O)N1c2ccccc2CC1C(=O)NCc1cccc(C)c1 (stereo unspecified)	-21%	/	-16%	/	/	/
CCOC(=O)C1(Cc2ccccc2C(F)(F)F)CCN(C2CCSC2)CC1 (stereo unspecified)	2%	7	-20%	-11%	8	-11%
COc1ccc(CCNC2CCC(c3ccccc3)CC2)cc1 (stereo unspecified)	-18%	?	8%	18µM*	21	?
CC1=CC(C)(C)N2C(=O)C(=Nc3ccc(O)cc3)c3cccc1c32	-97%	-53*	13µM*	16µM*	-19	26µM*
Cc1ccc(CN=c2c([N+](=O)[O-])nn(-c3ccc4c(c3)OCCO4)n2O)cc1	-11%	-26	?	-8%	-87*	-9%
CCN(C(=O)CSc1cc(-c2ccccc2)c2ccc(OC)cc2n1)C1CCS(=O)(=O)C1 (stereo unspecified)	1%	-61*	?	-27%	-16	-28%
NC(Cc1ccccc1)c1csc(Nc2nccc(C(F)(F)F)n2)n1 (stereo unspecified)	16µM*	-12	16µM*	?	/	?
CCCn1c2ccc(C)cc2c2nnc(SCCN3CCCCC3)nc21	-16%	-66*	-5%	-24%	-1	?
O=c1nc2ccc(Cl)cn2c2ccc(S(=O)(=O)N3CCCCC3)cc12	0%	6	-1%	-5%	7	-8%
O=C(Cc1ccccc1)NCc1ccc(-n2cccc2)cc1	-13%	26	?	5.2µM*	6	5.8µM*
CCC(CO)Nc1ccn2nc(-c3cccs3)cc2n1 (stereo unspecified)	-3%	-50*	9%	22%	/	0%
Cc1cc2oc(=O)c(CC(=O)NCCCN(C)C)c(C)c2c2occ(C(C)(C)C)c12	22µM*	-98*	?	18µM*	2	5.8µM*
COC(=O)CCCCC1SCC2NC(=O)NC21 (stereo unspecified)	8%	-12	35%	0%	5	1%
CC(C)(C)C(c1nc2ccccc2[nH]1)n1c(-c2ccsc2)nc2ccccc21 (stereo unspecified)	/	-53*	/	?	/	?
O=C(Cn1ncc2c(=O)oc3ccccc3c21)NCCc1ccsc1	1%	5	3%	-3%	16	-3%
COCCNC(=O)Cc1c(C)c2c(cc(C)c3c(C(C)(C)C)coc32)oc1=O	-27%	-24	-29%	6.5µM*	-15	8.2µM*
Cc1cccc2cc(CN(Cc3ccco3)S(=O)(=O)c3ccc4c(c3)OCCO4)c(=O)[nH]c12	-36%	-56*	8%	?	4	?
CN1CCc2c(sc3c2C(=O)NC(c2cn(Cc4ccccc4)c4ccccc24)N3)C1 (stereo unspecified)	-54%	?	1.3µM*	-1%	-7	-17%
CCOC(=O)c1ccc(Oc2cn[nH]c2-c2ccc(O)cc2O)cc1	-17%	0	?	1%	3	-5%
CCCc1c(C(=O)N/N=C/C(C)=C/c2ccccc2)nnn1-c1nonc1N	6%	-19	7%	23%	-11	14%
SMILES	HepG2 tox	IL1B secr inh	TGFb inhibitor	HT1080-NT tox	Giardia killer	HT1080 IDH1KD tx
Cn1c(SCC(=O)NCCC2=CCCCC2)nnc1C(F)(F)F	-29%	-22	-15%	21%	/	3%
CCOc1c(Br)cc(/C=C(\C#N)C(=O)NC2CC2)cc1OC	-33%	-13	-25%	23µM*	-18	?
Cc1cccc(CS(=O)(=O)c2nnc([C@H](Cc3ccccc3)NC(=O)OC(C)(C)C)o2)c1	-101%	?	?	5µM*	-18	2.8µM*
N#Cc1c(NCCN)nc(-c2ccccc2)c2c1CCCC2	-74%	-55*	?	?	-10	?
O=C(COC(=O)c1ccccc1C(F)(F)F)NC(=O)NCc1ccco1	0%	12	-11%	3%	-5	19%
COc1cccc(CNc2nc(NCC3CC3)nc3ccsc23)c1	-39%	-72*	?	/	/	/
CCC(C)c1ccc(C(C)NC(=S)NC2CCCCC2)cc1 (stereo unspecified)	-14%	0	?	?	8	23µM*
Cc1cccc(C)c1OCC(O)CN (stereo unspecified)	5%	-59*	-4%	6%	-12	11%
CCOc1ccc(CNS(=O)(=O)c2cc(CN3C(=O)c4cccnc4C3=O)ccc2OC)cc1	3%	0	-4%	-4%	0	-2%
COc1ccc(CNCCSc2nnnn2-c2ccccc2)c(OC)c1	-33%	/	-4%	/	/	/
Cn1c(Sc2ccccc2Cl)c(C=O)c2ccccc21	-14%	-63*	?	6%	8	-14%
O=C(Nc1nc2c(s1)CCCC2)c1ccc(Br)s1	-32%	-93*	-21%	?	-6	?
CC(C)Oc1ccc(Nc2ncnc3ccccc23)cc1	16%	-154*	-6%	-2%	26	2%
CC(C)CCn1nnnc1CN1CCN(C(=O)c2ccco2)CC1	-19%	20	0%	12%	-8	9%
N#CC1=C(N)Oc2cc(Nc3ccccc3)ccc2C1c1ccncc1 (stereo unspecified)	-31%	-78*	-1%	?	4	?
COc1ccc(/C=C2\SC(=O)N(CCNC(=O)C3CSC4(C)CCC(=O)N34)C2=O)cc1 (stereo unspecified)	5%	-6	4%	10%	-15	10%
OCC1(Cc2ccc(Cl)cc2)CCN(CCCc2ccccc2)CC1	-64%	-77*	?	?	8	?
COc1cc(C2NC(=O)c3c(sc4c3CCN(C)C4)N2)cc(Br)c1OC(=O)c1ccc(C)cc1 (stereo unspecified)	-39%	/	4%	/	/	/
Cc1ccc(O)c(C(=O)C=Cc2ccccc2)c1	-94%	-101*	0%	?	1	?
